Shown are actives, neighbours in structure and some others; about 19% of the full set was active somewhere.
RORg inh: blocks mouse ROR gamma transcriptional activity | Drosophila S2 Gal4-RORgamma UAS-luciferase reporter, 20 h | P51450 | Potency, µM (titrated, usually from 53.6 µM), without a hit: top-dose activity change, negative = inhibition, usual class: inhibitors | AID 2551 | actives 5.4% (n = 310,000); note: nearly all actives have a fitted effect of over 60% in size
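Stable Schneider cell line, Gal4 DNA-binding domain fused to ROR gamma, UAS-luciferase. Cmpd 1 hr RT → CuSO4 700 uM final → 20 hr RT → luciferase reagent 10 min → luminescence.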
TDP1 block: blocks human tyrosyl-DNA phosphodiesterase 1; AID 485290; recombinant TDP1, AlphaScreen DNA substrate cleavage; Q9NUW8; actives 0.28% (n = 350,000); Potency, µM (highest dose often 130 µM), without a hit: at the highest dose activity change, negative = inhibition, hits mostly inhibitors; note: nearly all actives have a fitted effect of over 40% in size
Target sequence (Q9NUW8 whole entry, looked up): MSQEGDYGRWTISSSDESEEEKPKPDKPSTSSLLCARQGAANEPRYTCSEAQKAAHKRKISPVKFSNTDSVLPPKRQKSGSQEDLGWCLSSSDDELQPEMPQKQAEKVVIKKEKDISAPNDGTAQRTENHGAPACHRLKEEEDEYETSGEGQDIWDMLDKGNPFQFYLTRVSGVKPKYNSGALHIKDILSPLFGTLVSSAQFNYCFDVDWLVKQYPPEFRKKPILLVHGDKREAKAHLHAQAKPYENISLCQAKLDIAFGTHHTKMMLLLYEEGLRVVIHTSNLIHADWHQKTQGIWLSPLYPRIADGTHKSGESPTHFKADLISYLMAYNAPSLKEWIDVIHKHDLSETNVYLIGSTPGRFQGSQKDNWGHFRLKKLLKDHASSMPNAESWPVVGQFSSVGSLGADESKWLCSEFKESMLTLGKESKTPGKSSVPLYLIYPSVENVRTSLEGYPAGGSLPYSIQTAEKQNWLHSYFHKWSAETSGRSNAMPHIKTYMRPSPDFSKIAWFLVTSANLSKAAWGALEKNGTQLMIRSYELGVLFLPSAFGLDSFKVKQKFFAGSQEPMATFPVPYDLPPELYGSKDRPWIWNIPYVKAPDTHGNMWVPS
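Here, a 5' biotin and 3' phosphotyrosine-FITC DNA oligonucleotide reports Tdp1 activity: intact substrate bridges AlphaScreen beads, while cleavage leaves a 3' phosphate and drops signal. All incubations at room temperature.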
DT40 TDP1 CPT: growth inhibition of DT40 Tdp1-/-;hTDP1 cells with camptothecin (screen for TDP1 inhibitors); chicken DT40 Tdp1-/-;hTDP1 cells + 20 nM CPT, ATP luminescence, 48 h; Potency, µM (doses to about 46.2 µM), inactives show top-dose activity change, negative = growth inhibition, hits mostly inhibitors; actives 12% (n = 420,000); AID 686979; note: nearly all actives have a fitted effect of over 55% in size
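Chicken DT40 Tdp1-/- cells stably complemented with human TDP1 were seeded at 400 cells/well in medium containing 20 nM camptothecin, exposed to pin-transferred compounds, and grown at 37 °C for at least 48 hr. Viability was read as ATP luminescence.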
DT40 TDP1 no CPT: qHTS for Inhibitors of human tyrosyl-DNA phosphodiesterase 1 (TDP1): qHTS in cells in absence of CPT; DT40 Tdp1-/- hTDP1 cells, no CPT, ATP luminescence, 48 h; Potency, µM (titrated, usually from 46.2 µM), for the others: at the top dose activity change, negative = growth inhibition, actives largely listed as inhibitors; actives 15% (n = 420,000); AID 686978, 2013; note: nearly all actives have a fitted effect of over 55% in size
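Chicken DT40 Tdp1-/- cells complemented with human TDP1, screened without camptothecin (DMSO vehicle only), 400 cells/well. Compounds pin-transferred, cells incubated at 37 °C for at least 48 hr. Growth read as ATP-dependent luminescence (CellTiter-Glo, 30 min at RT).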
Gal4-VP16 FLuc: Gal4-VP16 reporter inhibition counter-screen; AID 2546; Drosophila S2 Gal4-VP16 UAS-luciferase, luminescence, 20 h; Potency, µM (doses to about 53.6 µM), without a hit: at the highest dose activity, negative = inhibition, actives largely listed as inhibitors; actives 3.5% (n = 310,000);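 note: Gal4-VP16 expression switched on by copper sulfate through the metallothionein promoter; nearly all actives have a fitted effect of over 50% in size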
The depositor's hits bear a star; u = inconclusive; x = no result shown; [ ] = remark or other dose. Calls come from the whole dose curve; as a rule, active = well fitted curve in the direction sought with a large enough effect; inconclusive = small, poorly fitted or top-dose-only effect, or another doubt; inactive = no such curve, though single readings can be large; an effect the other way counts as inactive or inconclusive. % is set by controls: 0 for no effect and ±100 for the full control effect; potency is the fitted concentration of half-maximal effect.

SMILES	RORg inh	TDP1 block	DT40 TDP1 CPT	DT40 TDP1 no CPT	Gal4-VP16 FLuc
CCN1C[C@@H]2[C@@H]3C(=O)N(Cc4ccccc4)C(=O)[C@@H]3[C@](Cc3ccccc3)(C1=O)N2C(=O)c1ccc(C(F)(F)F)cc1	x	x	-9%	-15%	x
CCOC(=O)c1c(NC(=O)CSc2nnc(-c3ccncc3)n2Cc2ccco2)sc(C(C)=O)c1C	x	x	-13%	-25%	x
COc1ccc(CCNC(=O)c2nn(-c3ccc(C)cc3)c(=O)c3c2c2ccccc2n3C)cc1OC	x	-2%	u	2.1µM*	x
CCc1nnc(NC(=O)c2nc(SCc3ccccc3F)ncc2Cl)s1	x	2%	-16%	8%	x
CC(=O)Nc1ccc(NC(=S)NC(=O)c2ccc([N+](=O)[O-])cc2)cc1	-13%	-1%	-9%	-6%	-3%
N#CC(c1ccc(O)cc1)c1ncc(C(F)(F)F)cc1Cl (configuration not stated)	-6%	-3%	17%	-16%	-10%
Cc1ccc2c(C)nc(/N=C(\N)NC(=O)N3c4ccccc4Sc4ccccc43)nc2c1	-2%	-3%	u	21µM*	-3%
Cc1ccc(S(=O)(=O)N(C)C)cc1NC(=O)COC(=O)COc1ccccc1[N+](=O)[O-]	33%	-9%	20%	1%	-7%
Cc1ccc(NS(=O)(=O)N(C)C)cc1	-17%	0%	5%	-27%	4%
Cc1ccc2c(c1)CCCN2C(=O)c1ccco1	10%	-1%	-22%	-4%	4%
COc1cccc(C2c3[nH]c4ccccc4c3CCN2Cc2cnn(C)c2)c1 (configuration not stated)	-1%	x	-12%	-22%	-4%
CN(C)S(=O)(=O)c1ccc(C(=O)Nc2cccc(C(=O)O)c2)cc1	5%	0%	-17%	u	-1%
CN(c1ccc(OC(=O)CC2OC(=O)c3ccccc32)cc1)S(=O)(=O)c1ccccc1 (configuration not stated)	x	0%	-11%	-16%	x
Oc1ccc(/C=N/n2c(C3CCCCC3)n[nH]c2=S)c(O)c1	-16%	x	-34%	3%	-3%
OCc1nc2ccccc2[nH]1	x	x	-1%	-8%	x
Nc1nc(SCC(=O)Nc2ccc(OC(F)(F)F)cc2)[nH]c(=O)c1NC(=O)c1ccc(Br)o1	u	-6%	4%	2%	-23%
CCCC(O)(CCC)C(=O)NN1CCCCC1	10%	1%	23µM*	u	-7%
Cc1ccc(C)c(N2CN(CCC3=CCCCC3)CNC2=S)c1	3.2µM*	5%	u	21µM*	4.5µM*
O=c1c2ccccc2on1-c1ccccc1	x	x	3%	0%	x
Cn1c(=O)n(CCc2ccccc2)c(=O)c2c1nc1n2CCCN1CCc1ccccc1	-2%	9%	12µM*	7.3µM*	-16%
COc1ccc(C(C)=O)cc1CSc1nnc(Nc2c(C)cccc2C)s1	-6%	6%	21µM*	u	-5%
CC(C)CC(=O)N1CCN(S(=O)(=O)c2ccc3ccccc3c2)CC1	u	2%	u	u	u
CCc1ccc(NC(=O)CC2C(=O)N(c3cccc(C)c3)C(=O)N2Cc2cccs2)cc1 (configuration not stated)	x	0%	21µM*	21µM*	x
Cc1ccc(-n2cc(CN3CCN(Cc4nccn4C)CC3)c(-c3ccc(F)cc3)n2)cc1	u	11%	u	u	u
CCC(=O)Nc1ccc(N2CCN(C(=O)c3cccs3)CC2)cc1	15%	-2%	-3%	-11%	-3%
SMILES	RORg inh	TDP1 block	DT40 TDP1 CPT	DT40 TDP1 no CPT	Gal4-VP16 FLuc
O=C(NCCCCc1ccccc1)c1cccc([N+](=O)[O-])c1	u	5%	18µM*	16µM*	4%
COc1ccc(OC)c(/C=N/Nc2nncn2/N=C/c2cc(OC)ccc2OC)c1	u	6%	8.2µM*	7.3µM*	u
Cc1noc2ncnc(Sc3c(Cl)cccc3Cl)c12	-111%	-2%	18µM*	16µM*	16µM*
Cc1ccc(C(=O)Nc2nc3nc(-c4ccccc4)cc(=O)n3[nH]2)cc1	1%	45µM*	-26%	u	-3%
CCOC(=O)NC1(C(F)(F)F)C(=O)N(Cc2ccccn2)C2=C1C(=O)CC(C)(C)C2 (configuration not stated)	-11%	3%	11%	1%	1%
Cc1cccc(-c2cc3c(nn2)-c2ccccc2C3=O)c1	-15%	7%	u	u	u
Cc1cc(-c2ccc(N3CCOCC3)cc2)nc2ccccc12	29%	-3%	21µM*	23µM*	-11%
Cc1nn(-c2ccccc2)c(C)c1/C=N/n1c(-c2ccncc2)n[nH]c1=S	-28%	x	-3%	-19%	1%
O=C(NCCc1ccccc1)c1ccc(CSc2nc3ccncc3n2Cc2cccc(F)c2)cc1	x	8%	13µM*	12µM*	x
COc1cc2[nH]c(=S)nc(NCc3cccc(Cl)c3)c2cc1OC	3.2µM*	x	u	u	7.9µM*
COc1ccc(/C=C/C(=O)NC(=S)Nc2ccc(S(N)(=O)=O)cc2)cc1	-15%	0%	u	-20%	-3%
Cc1cc[n+](-c2[nH]c(=O)sc2/C=N/N=C(\[O-])c2ccncc2)cc1	u	40µM*	-12%	2%	-3%
CCCCN(C(=O)c1ccc([N+](=O)[O-])s1)c1c(N)n(CC(C)C)c(=O)[nH]c1=O	x	-11%	-26%	1%	x
CCN(CC)c1ccc(C(=O)N/N=C/c2ccccc2OC(F)F)cc1	2.5µM*	5%	u	u	u
Cc1cc(Cl)cc(C)c1OCCCCn1ccnc1	11µM*	8%	u	u	-29%
COc1ccc(C2c3c(ncn(CCCN4CCOCC4)c3=N)Oc3ccc4ccccc4c32)cc1OC (configuration not stated)	-14%	7%	23µM*	13µM*	-7%
COc1cccc(-c2nn(-c3ccccc3)cc2C(=O)Nc2nccs2)c1	6.3µM*	7%	u	u	18µM*
Cc1ccc(OCc2cc(C(=O)NC(C)Cc3cccc(C)n3)no2)cn1 (configuration not stated)	33%	2%	13µM*	7.3µM*	4%
Cc1cc(C)c(OCC(=O)OCC(=O)N(C)C2CCS(=O)(=O)C2)c(C)c1 (configuration not stated)	x	0%	0%	-3%	x
Cc1ccc(Cl)cc1N1CCN(Cc2nnc(-c3ccc4c(c3)OCO4)o2)CC1	x	0%[12.3 µM]	u	u	x
O=S(=O)(c1ccccc1)c1nc(-c2ccccc2Cl)oc1N1CCCCCC1	x	8%	u	21µM*	x
Oc1c(Br)cc(Br)cc1/C=N/n1c(-c2ccccc2)n[nH]c1=S	u	x	1%	-7%	u
COc1cccc(CNn2cnnc2)c1OCc1ccc(F)cc1	-2%	7%	-7%	-3%	-3%
Oc1ccc(N2CCN(Cc3c(-c4ccccc4)nc4ccccn34)CC2)cc1	u	19%	u	15µM*	5%
COC(=O)[C@@]12CCCCN1[C@H](c1ccc(-c3ccc(C(C)=O)cc3)cc1)[C@H]1C(=O)N(C)C(=O)[C@H]12	x	-6%	12µM*	15µM*	x

Source: PubChem
